Compound activity from PubChem.
Compounds with a hit are over-represented: about 12% of the library has one in this group of screens.
G9a block: blocks human histone lysine methyltransferase G9a; Q96KQ7; G9a H3K9 monomethylation, AlphaScreen, 2 h; Potency, µM (top dose mostly 102 µM), inactives show top-dose activity, negative = inhibition, most hits filed as inhibitors; hit rate 8.8% among 350,000; AID 504332; note: % is set by controls: 0 for no effect and ±100 for the full control effect; nearly all actives have a fitted effect of over 75% in size
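Signal arises when biotinylated H3K9 peptide, once monomethylated, bridges streptavidin donor and antibody-captured acceptor beads. Enzyme at 20 nM was preincubated 15 min with test compounds; peptide 500 nM and SAM 20 uM then reacted for 2 h.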
JMJD2A Tudor: blocks the human JMJD2A Tudor domain; hit rate 4.4% among 390,000; Potency, µM (doses to about 114 µM), without a hit: top-dose activity change, negative = inhibition, actives largely listed as inhibitors; AlphaScreen JMJD2A-Tudor / H3K4me3 peptide binding; O75164; AID 504339; note: % is set by controls: 0 for no effect and ±100 for the full control effect; nearly all actives have a fitted effect of over 50% in size
BAZ2B block: inhibitors of human BAZ2B bromodomain; Q9UIF8; AlphaScreen BAZ2B-H3K14Ac peptide displacement; Potency, µM (top dose mostly 114 µM), inactives show top-dose activity change, negative = inhibition, actives largely listed as inhibitors; hit rate 4.4% among 360,000; AID 504333; note: % is set by controls: 0 for no effect and ±100 for the full control effect; nearly all actives have a fitted effect of over 60% in size
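BAZ2B 50 nM plus b-H3(5-23)K14Ac 50 nM, PBS pH 7.4/0.01% Tween-20, 30 min RT; compound added (max 110 uM), 30 min RT; streptavidin donor/Ni-chelate acceptor beads 10 ug/mL final, 20 min dark; AlphaScreen read.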
HP1b binding inh: blocks HP1-beta chromodomain binding to methylated histone tails | AID 540317 | Potency, µM (titrated, usually from 114 µM), without a hit: at the top dose activity change, negative = inhibition, usual class: inhibitors | AlphaScreen HP1-beta / biotin-H3K9me3 peptide binding | P83916 | hit rate 0.56% among 390,000; note: nearly all actives have a fitted effect of over 70% in size
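Compound inhibition of the preformed complex between 50 nM HP1-beta and 50 nM biotinylated H3K9me3 peptide was read by AlphaScreen. Buffer was PBS pH 7.4 with 0.01% Tween-20. Incubations ran 30 min at room temperature, with 10 ug/mL donor/acceptor beads.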
Sfp inh: inhibitors of Bacillus subtilis Sfp phosphopantetheinyl transferase. Q9F4F7. Potency, µM, for inactives: largest response in the series, negative = inhibition, most hits filed as inhibitors. Biochemical Sfp PPTase activity, qHTS. hit rate 3.5% among 310,000;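 note: the enzyme is Sfp with the accession as filed and its product quenches rhodamine fluorescence; 0% = enzyme reaction without inhibitor and -100% = no enzyme wells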
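With Hepes-Na pH 7.6 buffer containing 10 mM MgCl2, Sfp (15 nM) modified BHQ-2-YbbR (12.5 uM) using rhodamine-CoA (5 uM). Two reads 30 minutes apart at 525/598 nm yielded each well's rate.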
TDP1 block: inhibitors of human tyrosyl-DNA phosphodiesterase TDP1; Potency, µM (doses to about 130 µM), inactives show at the highest dose activity change, negative = inhibition, actives largely listed as inhibitors; hit rate 0.28% among 350,000; recombinant TDP1, AlphaScreen DNA substrate cleavage; note: % is set by controls: 0 for no effect and ±100 for the full control effect; nearly all actives have a fitted effect of over 40% in size
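Enzyme-compound mixtures sat 15 min at room temperature, followed by a 5 min reaction with 15 nM final substrate and 10 min with AlphaScreen beads. Recombinant human Tdp1 was used at 1 nM final.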
The depositor's hits bear a star; ? = inconclusive; nt = not tested or not shown; [ ] = dose if it differs, or a comment. Calls come from the whole dose curve; as a rule, active = well fitted curve in the direction sought with a large enough effect; inconclusive = small, poorly fitted or top-dose-only effect, or another doubt; inactive = no such curve, though single readings can be large; an effect the other way counts as inactive or inconclusive. Potency is the fitted concentration of half-maximal effect.

SMILES	G9a block	JMJD2A Tudor	BAZ2B block	HP1b binding inh	Sfp inh	TDP1 block
CC(NC(=O)c1cc2ccccc2oc1=O)c1ccccc1 (configuration not stated)	6%	1%	-6%	36%	2%	2%
COc1cc(/C=N/Nc2ccc3ccccc3c2)ccc1OC(=O)c1ccco1	7.9µM*	-15%	-35%	17%	-11%	7%
Cc1ccc2nc(N3CCN(C(=O)C4COc5ccccc5O4)CC3)sc2c1 (configuration not stated)	5%[59 µM]	-22%	-13%	-14%	nt	3%
C[C@H](NS(=O)(=O)OCC(Cl)(Cl)Cl)C1CC1c1ccccc1 (some centres not stated)	?	45µM*	?	-17%	10%	nt
C=CC(=O)Nc1cccc(N(C)c2ccnc(Nc3ccc(N4CCN(C)CC4)cc3)n2)c1	nt	14µM*	nt	50µM*	nt	nt
CC(N)(C(=O)O)c1ccc(S(=O)(=O)O)cc1 (configuration not stated)	18%[59 µM]	nt	nt	nt	50µM*	-4%
Cc1cc(O)c(/C=N/OCc2ccc(Cl)cc2Cl)c(=O)o1	20µM*	?	1%	10%	-2%	3%
CC(=O)N(Cc1ccccc1)c1nc(-c2ccccc2)cs1	nt	38%	-9%	70%	-13%	3%
Cc1ccc(NC(=O)Cn2cc(S(=O)(=O)N3CCCC3)c(S(=O)(=O)N3CCCC3)c2)cc1F	-27%[59 µM]	-15%	11%[57.1 µM]	30%	nt	-3%
CCOC(=O)c1cc(CC)sc1NC(=O)c1cc([N+](=O)[O-])ccc1N1CCOCC1	11µM*	-24%[57.1 µM]	-11%	-33%	0%	5%
CCc1cccc(C)c1NC(=S)NCC1CCN(c2ccc(OC)cc2)C1 (configuration not stated)	10µM*	45µM*	28µM*	22µM*	-8%	11%
Cc1c(NC(=S)NC(NC(=O)CC(C)C)C(Cl)(Cl)Cl)c(=O)n(-c2ccccc2)n1C (configuration not stated)	?	?	8%	28%	10%	1%
Cc1cc(C)cc(N(CC(=O)Nc2ccc(C(F)(F)F)cc2)S(=O)(=O)c2c(C)[nH]c(=O)[nH]c2=O)c1	25µM*	-26%	-22%	6%[57 µM]	21%	1%
O=C(Nc1ccc(N2CCCC2)c(Cl)c1)c1ccc(Br)o1	14µM*	?	?	3%	79µM*	9%
COc1ccc(C(=O)/C=C/C(=O)N(CC(=O)NC2CCCCC2)Cc2ccccc2OC)c(O)c1	18µM*	-14%[57.1 µM]	-29%	26%	3.2µM*	1%
COc1ccc(NC(=O)CSc2nnc(NC(=O)Nc3ccccc3)s2)cc1OC	-8%[59 µM]	-2%	-4%	41%	nt	-3%
COc1ccc(-c2noc(-c3ccc(NCC4CCCO4)c([N+](=O)[O-])c3)n2)cc1 (configuration not stated)	-4%[59 µM]	-19%	-3%	13%	nt	3%
O=C(CSc1ncccn1)N1CCCc2ccccc21	1%[59 µM]	2%	-14%	23%	20%	-3%
COc1ccc(N2CCN(C(=O)c3ccc(F)cc3)CC2)c([N+](=O)[O-])c1	-39%	-36%[57.1 µM]	?	-20%	-16%	5%
CCCCc1ccc(-n2c(Cc3cccs3)n[nH]c2=S)cc1	1.8µM*	?	?	-19%	-10%	4%
CC(OC(=O)c1cccs1)C(=O)Nc1nc(-c2ccccc2)cs1 (configuration not stated)	79µM*	5%	3%	25%	10%	2%
CN(C)c1ccc(-c2nn3c(-c4ccc(Cl)cc4Cl)nnc3s2)cc1	14µM*	nt	1%	nt	1%	3%
COC(=O)C1=C(C)Nc2ccc(C)cc2S1	40µM*	79µM*	40µM*	?	?	9%
Cc1c(C)c2c(cc(C)c3c(-c4ccc(Br)cc4)coc32)oc1=O	-11%[59 µM]	-21%	-4%	-6%	nt	6%
COc1cc(C(=O)N(CCCN(C)C)c2nc3c(OC)cccc3s2)cc(OC)c1OC	-9%[59 µM]	-26%	-12%	12%	nt	-1%
COc1ccc(N/C(=C(/C(Cl)=C(Cl)Cl)[N+](=O)[O-])n2nnc3ccccc32)cc1OC	14µM*	nt	56µM*	nt	20µM*	1%
COC(=O)c1cc2oc(C)cc2n1Cc1ccc(Br)cc1F	-47%[59 µM]	-12%	?	-10%	nt	0%
